Bioassay records from PubChem BioAssay.
D2 ag-1 – activates the human D2 dopamine receptor; P14416; HEK293 T-REx D2 cells, calcium flux agonist mode; activation, % at 2 µM; 0.53% of 340,000 active;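 active means activation over 3 SD above normal in the single-dose calcium agonist read, cut at about 30% in these data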
Target sequence (P14416 whole entry, looked up): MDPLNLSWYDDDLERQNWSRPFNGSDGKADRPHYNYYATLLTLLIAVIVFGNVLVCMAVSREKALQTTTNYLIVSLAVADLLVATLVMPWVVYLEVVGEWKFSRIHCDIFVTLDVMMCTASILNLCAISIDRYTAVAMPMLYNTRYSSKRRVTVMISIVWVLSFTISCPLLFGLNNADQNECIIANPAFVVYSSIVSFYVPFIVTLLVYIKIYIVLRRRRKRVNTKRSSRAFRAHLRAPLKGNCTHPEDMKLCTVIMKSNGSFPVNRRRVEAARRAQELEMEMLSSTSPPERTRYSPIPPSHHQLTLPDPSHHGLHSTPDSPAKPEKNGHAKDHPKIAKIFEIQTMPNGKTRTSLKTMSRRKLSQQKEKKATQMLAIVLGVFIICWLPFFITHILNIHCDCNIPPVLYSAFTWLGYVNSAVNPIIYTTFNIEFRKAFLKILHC
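Calcium-flux readout, 1 cycle/sec over 180 s following compound pin transfer, in inducible HEK293 Trex D2 cells (force-coupled); dopamine controls included. Positive calcium responses during this window marked compounds as potential agonists.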
D2 PAM-1 – positive allosteric modulators of human D2 dopamine receptor. DiscoveRx D2 beta-arrestin cells, luminescence, 90 min; 100% = 57 uM dopamine signal. potentiation, % (concentration not given with the values). 0.23% of 360,000 active. AID 624464; in the data active means potentiation above about 50%; inconclusive means mostly about 30% to 49%
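PathHunter D2 cells, attached overnight at 37 deg C, received compound in DMSO plus dopamine at EC20 (50 nM final) for 90 min at 37 deg C. Beta-arrestin recruitment was read as luminescence after 1 h with detection reagent at ambient temperature.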
D2 antag – antagonists of human D2 dopamine receptor; P14416; HEK293 TREx D2 cells, calcium flux, dopamine EC80; inhibition, % at 10 µM; 2% of 340,000 active; in the data active means inhibition above about 30%; inactive means below that, where a call was filed
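Compounds are added to dye-loaded, induced HEK293 T-REx cells coupled to calcium release via D2; after a 3 min kinetic read an EC80 dopamine stimulus is given and fluorescence is recorded for 3 more min.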
D2 ag-2 – agonists of human D2 dopamine receptor (beta-arrestin) | activation, % (concentration not given with the values) | 0.084% of 360,000 active | DiscoveRx PathHunter D2 beta-arrestin, luminescence, 90 min; 100% = 57 uM dopamine signal | AID 624465 | P14416; in the data active means activation above about 40%; inconclusive means between about 15% and that limit
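Agonist mode: compounds alone added to overnight-plated D2 PathHunter cells for 90 min at 37 C, with 57 uM final dopamine (EC100) defining full response. Beta-arrestin recruitment detected by chemiluminescent reagent, read after 1 h at ambient temperature.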
D2 PAM-2 – D2 dopamine receptor (human) potentiation; P14416; HEK293 T-REx D2, calcium flux, EC20 dopamine potentiation; potentiation, % at 10 µM; 0.34% of 340,000 active;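 active means potentiation over 3 SD above the plate norm, cut at about 30% in these data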
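Potentiation of an EC20 dopamine calcium response is measured in a force-coupled, tetracycline-inducible Hek293 Trex D2 line. Compound-only kinetic reads over 180 s flag agonists before dopamine addition.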
Hits are given with their value; 0 = inactive; ? = inconclusive; - = no result shown. The list is not random: actives were taken first. Their share in the collection is about 2.4%.

SMILES	D2 ag-1	D2 PAM-1	D2 antag	D2 ag-2	D2 PAM-2
CCC(C)NC(=O)Cn1cc(S(=O)(=O)N2CCCC2)c(S(=O)(=O)N2CCCC2)c1 (centres undefined)	0	0	0	0	0
COc1ccc(NC(=O)CSc2nc3ccccc3n2CC(=O)N(C)C2CCCCC2)cc1	0	-	-	-	0
OCCC1CN(C2CSCCSC2)CCN1Cc1ccccc1 (centres undefined)	0	0	0	0	0
Cn1cnc(S(=O)(=O)N2CCC(C(=O)Nc3ccc(F)cc3F)CC2)c1	0	-	-	-	0
CSc1ccccc1NC(=O)Nc1ccc(F)c(Cl)c1	0	0	42.8	0	0
CC(C)OCCCNC(=O)c1ccc2c(c1)S(=O)(=O)c1ccccc1C2=O	0	72	0	0	0
Oc1ccc(Cl)cc1C1=Nc2ccccc2N=C(c2cccc(Br)c2)C1	0	-	-	-	0
COc1ccc(-c2noc(CN(C)S(=O)(=O)c3c(C)cc(C)cc3C)n2)cc1OC	0	-	-	-	0
COc1ccccc1C(=O)Oc1c(Sc2ccccc2)c(C)nn1C(C)(C)C	0	-	-	-	0
CCc1ccc(CN(C)CC(=O)Nc2sccc2C#N)cc1	0	0	64	0	0
CSc1ccc(C2c3c(-c4ccccc4O)n[nH]c3C(=O)N2Cc2ccncc2)cc1 (centres undefined)	-	-	-	-	0
Cc1ccc(Oc2nc(-c3ccccc3)ncc2S(C)(=O)=O)cc1	0	0	0	0	0
C/C(=N\NC=O)c1ccncc1	0	0	0	0	30.1
O=C(COc1cc2oc(=O)c3c(c2cc1Cl)CCC3)Nc1ccc(CN2CCOCC2)cc1	0	0	0	0	30
COc1ccc(Oc2coc3cc(OC(=O)c4cccs4)ccc3c2=O)cc1	0	0	0	0	36.6
O=[N+]([O-])c1ccc(N/N=C/c2ccccc2O)cc1	0	0	36	0	0
Cc1ccc(NC(=O)C2CC(=O)NC(N3CCc4ccccc43)=N2)cc1 (centres undefined)	0	0	44	0	0
CC(NC(=O)c1ccc2c(c1)OCO2)C(c1cccs1)N1CCOCC1 (centres undefined)	0	0	0	0	0
O=C(CSc1ncc(-c2ccccc2)[nH]1)Nc1cccc(Br)c1	-	-	-	-	0
Cc1ccc(C(C)C)c(OCCN(C)C)c1	0	0	0	0	0
CCN(C(=O)c1ccc(Br)o1)C1CCS(=O)(=O)C1 (centres undefined)	0	0	0	0	0
COC(=O)c1[nH]c2cccc(OC)c2c1NC(=O)CCN1CCN(c2cccc(Cl)c2)CC1	0	-	38.3	-	0
CCOc1ccc(C(=O)Nc2ccccc2OCc2cc(=O)n3ccccc3n2)cc1	0	-	-	-	0
C=CCN(c1ccccc1)S(=O)(=O)c1cccc(C(=O)NCC(c2ccc(OC)cc2)N2CCCCC2)c1 (centres undefined)	0	0	55	0	0
O=S(=O)(c1ccc(F)cc1)N(Cc1nc(-c2ccc(Cl)cc2)no1)C1CCCCC1	0	-	-	-	-
SMILES	D2 ag-1	D2 PAM-1	D2 antag	D2 ag-2	D2 PAM-2
C=CCN1C(=O)CN=C1Nc1ccc(F)cc1	0	0	54	0	0
COC(=O)c1[nH]c2cccc(C)c2c1NC(=O)CN1CCN(c2ccccc2OC)CC1	39	0	54	0	0
Cc1ccccc1OCC(=O)Nc1nnc(S(=O)(=O)N(C)c2ccccc2)s1	0	-	-	-	0
CC1(C)C(C=C(Cl)Cl)C1C(=O)N/N=C/c1ccccc1F (centres undefined)	0	0	59.9	0	0
Cc1ccc(S(=O)(=O)N(Cc2nc(-c3cccc(C)c3)no2)C2CCCCC2)cc1	0	-	-	-	0
CSc1cccc(NC(=S)N(CCCN2CCCC(C)C2)Cc2cccs2)c1 (centres undefined)	0	0	45.6	0	0
CSc1ncccc1C(=O)OCc1c(F)cccc1Cl	0	0	0	0	30
Cc1ccc2nc(N3C(=O)C(O)=C(C(=O)c4ccco4)C3c3ccc(C)o3)sc2c1 (centres undefined)	0	0	31	0	0
C=C(C)Cn1c(SCC(=O)O)nnc1-c1ccc(C(C)(C)C)cc1	0	0	30	0	0
Cc1ccc(CSCC(=O)NCc2cccnc2)cc1	0	0	0	0	0
CC(=O)Nc1ccc(S(=O)(=O)N(C2=NCC(C)S2)c2ccccc2)cc1 (centres undefined)	0	0	51	0	0
